This note sets out measurements from publication PMC5869772, “Quantitative profiling of BATF family proteins/JUNB/IRF hetero-trimers using Spec-seq”.

In the first test the target is T1, BATF;JUNB (human;human, UniProt Q16520;P17275 1-125;148-347, |).
T1 sequence 1: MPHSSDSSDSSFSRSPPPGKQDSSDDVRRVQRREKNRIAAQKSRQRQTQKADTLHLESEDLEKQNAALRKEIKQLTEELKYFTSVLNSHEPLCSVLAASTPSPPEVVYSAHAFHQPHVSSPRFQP
T1 sequence 2: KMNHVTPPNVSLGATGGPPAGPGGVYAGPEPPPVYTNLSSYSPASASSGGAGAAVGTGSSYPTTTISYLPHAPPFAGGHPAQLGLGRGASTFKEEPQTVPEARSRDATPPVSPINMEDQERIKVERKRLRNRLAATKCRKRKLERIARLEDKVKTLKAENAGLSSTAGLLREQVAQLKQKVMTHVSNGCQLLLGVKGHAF
In words: Spec-seq (EMSA and sequencing of bound and unbound bands); 100 nM BATFx-JUNB, 1 uM dsDNA library, 50 mM K acetate, 20 mM Tris-acetate, 10 mM Mg acetate, 100 ug/ml BSA, pH 7.9, 10% glycerol, 30 min on ice; native 9% PAGE at 4 C; low values mean tight binding. The note with it: protein: recombinant;recombinant; tags: N-terminal mCherry-TEV, cleaved off;C-terminal 6His; copies: 1;1; dsDNA, one strand shown. A digest of the protocol:
(§1)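 The protein, at 100 nM, was incubated with 1 μM double-stranded degenerate DNA library for 30 min on ice in NEB Cutsmart buffer with 10% glycerol, then resolved by native 9% PAGE at 4 °C. Excised bound and unbound bands were PCR-barcoded and Illumina-sequenced, and each sequence's relative binding energy in kT is −ln of its bound/unbound read-count ratio.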
In the case of “GATAGTCTCATTTTCACCCCGTGAAATGACGCACTTGTTCCATTACAGTATCTGT”, the binding signal was -0.31 kT.
Still for that read-out and setting: the figure for “GATAGTCTCATTTTCACCCCGTGAAAAGAGTCATTTGTTCCATTACAGTATCTGT” is -0.155 kT; for “GATAGTCTCATTTTCACCCCGTGAAATGACTCTGTTGTTCCATTACAGTATCTGT” it is -0.0517 kT.
The same measure, in the same setting: the figure for “GATAGTCTCATTTTCACCCCGTGAAATGAGGCAGTTGTTCCATTACAGTATCTGT” is 0.781 kT; for “GATAGTCTCATTTTCACCCCGTGAAAGTGTGTCATTGTTCCATTACAGTATCTGT” it is -0.342 kT.
The same measure, in the same setting: the same measure for “GATAGTCTCATTTTCACCCCGTGAAATGGCTCATTTGTTCCATTACAGTATCTGT”: 0.393 kT; for “GATAGTCTCATTTTCACCCCGTGAAATGACCTCATTGTTCCATTACAGTATCTGT”: -0.305 kT; for “GATAGTCTCATTTTCACCCCGTGAAATGACACAGTTGTTCCATTACAGTATCTGT”: 0.189 kT.
For the sequence “GATAGTCTCATTTTCACCCCGTGAAACTGAGTCATTGTTCCATTACAGTATCTGT”, the binding signal is -1.39 kT.
The same measure, in the same setting: the same measure for “GATAGTCTCATTTTCACCCCGTGAAATGAGTGATTTGTTCCATTACAGTATCTGT”: 0.0243 kT.
Still for that read-out and setting: the figure for “GATAGTCTCATTTTCACCCCGTGAAATGACGTCATTGTTCCATTACAGTATCTGT” is -1.05 kT.
Same read-out and setting: the figure for “GATAGTCTCATTTTCACCCCGTGAAATGGCGTCATTGTTCCATTACAGTATCTGT” is -0.631 kT; for “GATAGTCTCATTTTCACCCCGTGAAATTAAGTCATTGTTCCATTACAGTATCTGT” it is -0.398 kT.
Consider “GATAGTCTCATTTTCACCCCGTGAAATGACGACATTGTTCCATTACAGTATCTGT”, for which the binding signal was -0.298 kT.
Same read-out and setting: the figure for “GATAGTCTCATTTTCACCCCGTGAAATGACTGAGTTGTTCCATTACAGTATCTGT” is -0.132 kT.
The same measure, in the same setting: the figure for “GATAGTCTCATTTTCACCCCGTGAAAGTAAGTCATTGTTCCATTACAGTATCTGT” is -0.0818 kT; for “GATAGTCTCATTTTCACCCCGTGAAAATGTGTCATTGTTCCATTACAGTATCTGT” it is -0.713 kT; for “GATAGTCTCATTTTCACCCCGTGAAATTGCGTCATTGTTCCATTACAGTATCTGT” it is -0.89 kT.

In another test the target is T2, BATF2 (bZIP);JUNB (human;human, UniProt Q8N1L9;P17275 1-142;148-347, |).
T2 sequence 1: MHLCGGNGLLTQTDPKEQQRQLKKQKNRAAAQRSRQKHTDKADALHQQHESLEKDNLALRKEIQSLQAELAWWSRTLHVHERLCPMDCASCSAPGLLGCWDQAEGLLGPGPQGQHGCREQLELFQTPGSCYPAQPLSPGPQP
T2 sequence 2: T1 sequence 2
Described as above. As to conditions: protein: recombinant;recombinant; tags: N-terminal mCherry-TEV, cleaved off;C-terminal 6His; copies: 1;1; dsDNA, one strand shown. A digest of the protocol:
as §1
For “GATAGTCTCATTTTCACCCCGTGAAACTCAGTCATTGTTCCATTACAGTATCTGT”, the binding signal amounted to 0.236 kT.
On the same count and under the same terms, the same measure for “GATAGTCTCATTTTCACCCCGTGAAATTGAGTCATTGTTCCATTACAGTATCTGT”: -0.804 kT.
On the same count and under the same terms, the same measure for “GATAGTCTCATTTTCACCCCGTGAAATGAGGCATTTGTTCCATTACAGTATCTGT”: 1.08 kT.
In the case of “GATAGTCTCATTTTCACCCCGTGAAATGAGTCTTTTGTTCCATTACAGTATCTGT”, the binding signal came out at 1.04 kT.
Same read-out and setting: the same measure for “GATAGTCTCATTTTCACCCCGTGAAATGACGCATTTGTTCCATTACAGTATCTGT”: 0.109 kT; for “GATAGTCTCATTTTCACCCCGTGAAAATAAGTCATTGTTCCATTACAGTATCTGT”: -0.0249 kT; for “GATAGTCTCATTTTCACCCCGTGAAATGAGTGACTTGTTCCATTACAGTATCTGT”: 0.827 kT.
Still for that read-out and setting: the figure for “GATAGTCTCATTTTCACCCCGTGAAATGGAGTCATTGTTCCATTACAGTATCTGT” is 0.239 kT; for “GATAGTCTCATTTTCACCCCGTGAAATGAGTCGGTTGTTCCATTACAGTATCTGT” it is 1.07 kT.
On to “GATAGTCTCATTTTCACCCCGTGAAATGACACAATTGTTCCATTACAGTATCTGT”, for which the binding signal was 0.413 kT.
The same measure, in the same setting: the figure for “GATAGTCTCATTTTCACCCCGTGAAATGAGTGAATTGTTCCATTACAGTATCTGT” is 0.83 kT; for “GATAGTCTCATTTTCACCCCGTGAAATGATGTCATTGTTCCATTACAGTATCTGT” it is -0.708 kT; for “GATAGTCTCATTTTCACCCCGTGAAATGACATCATTGTTCCATTACAGTATCTGT” it is -0.296 kT.
On the same count and under the same terms, the figure for “GATAGTCTCATTTTCACCCCGTGAAATGACGTCCTTGTTCCATTACAGTATCTGT” is 0.602 kT; for “GATAGTCTCATTTTCACCCCGTGAAAGGACGTCATTGTTCCATTACAGTATCTGT” it is 0.108 kT.
As for “GATAGTCTCATTTTCACCCCGTGAAATGACGCACTTGTTCCATTACAGTATCTGT”, the binding signal came to 0.227 kT.
Same read-out and setting: the figure for “GATAGTCTCATTTTCACCCCGTGAAAAGAGTCATTTGTTCCATTACAGTATCTGT” is 0.416 kT.
On the same count and under the same terms, the same measure for “GATAGTCTCATTTTCACCCCGTGAAATGACTCTGTTGTTCCATTACAGTATCTGT”: 0.667 kT.
On to “GATAGTCTCATTTTCACCCCGTGAAATGAGGCAGTTGTTCCATTACAGTATCTGT”, for which the binding signal amounted to 1.36 kT.
Turning to “GATAGTCTCATTTTCACCCCGTGAAAGTGTGTCATTGTTCCATTACAGTATCTGT”, the binding signal was -0.00937 kT.
The same measure, in the same setting: the same measure for “GATAGTCTCATTTTCACCCCGTGAAATGGCTCATTTGTTCCATTACAGTATCTGT”: 1.11 kT; for “GATAGTCTCATTTTCACCCCGTGAAATGACCTCATTGTTCCATTACAGTATCTGT”: 0.217 kT.
